Source: the supplement of paper PMC4466140

B1: unnamed (peptide)
chain: SAPDIPPRSPNRNAH
B2: unnamed (peptide)
chain: QFDLKMPSKPIHNLK

molecular target: AgAbp1; assay: SPOT peptide array binding signal intensity (averaged, normalized) (arbitrary units (background-subtracted, floor 0; scale differs between SH3 domains)); higher = stronger binding of the SH3 domain to the peptide
Method in brief: (§1)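 E. coli BL21(DE3) was used to express GST-fused SH3 domains from four yeast species, which were then purified on glutathione Sepharose. These were incubated at 10 μg/ml in TBS-based blocking buffer overnight at 4°C on cellulose membranes carrying synthetic 15-mer peptides, in which cysteines were replaced by serines. Binding signal is the replicate average of normalized, background-subtracted spot intensity, in arbitrary units that differ between domains.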

Row | Binder | SPOT peptide array binding signal intensity
1 | B1 | ≤ 0

molecular target: AgBbc1; assay: as above
Method in brief: as §1

Row | Binder | SPOT peptide array binding signal intensity
2 | B1 | 498

molecular target: AgBem1-D1; assay: as above
Method in brief: as §1

Row | Binder | SPOT peptide array binding signal intensity
3 | B1 | ≤ 0

molecular target: AgBzz1-D1; assay: as above
Method in brief: as §1

Row | Binder | SPOT peptide array binding signal intensity
4 | B1 | 34.5

molecular target: AgBzz1-D2; assay: as above
Method in brief: as §1

Row | Binder | SPOT peptide array binding signal intensity
5 | B1 | ≤ 0

molecular target: AgCyk3; assay: as above
Method in brief: as §1

Row | Binder | SPOT peptide array binding signal intensity
6 | B1 | ≤ 0

molecular target: AgFus1; assay: as above
Method in brief: as §1

Row | Binder | SPOT peptide array binding signal intensity
7 | B1 | ≤ 0

molecular target: AgHof1; assay: as above
Method in brief: as §1

Row | Binder | SPOT peptide array binding signal intensity
8 | B1 | ≤ 0

molecular target: AgHse1; assay: as above
Method in brief: as §1

Row | Binder | SPOT peptide array binding signal intensity
9 | B1 | ≤ 0

molecular target: AgLsb1; assay: as above
Method in brief: as §1

Row | Binder | SPOT peptide array binding signal intensity
10 | B1 | 324

molecular target: AgLsb4; assay: as above
Method in brief: as §1

Row | Binder | SPOT peptide array binding signal intensity
11 | B1 | 328

molecular target: AgMyo5; assay: as above
Method in brief: as §1

Row | Binder | SPOT peptide array binding signal intensity
12 | B1 | ≤ 0

molecular target: AgNbp2; assay: as above
Method in brief: as §1

Row | Binder | SPOT peptide array binding signal intensity
13 | B1 | 3.5

molecular target: AgRvs167; assay: as above
Method in brief: as §1

Row | Binder | SPOT peptide array binding signal intensity
14 | B1 | 36.3

molecular target: AgSho1; assay: as above
Method in brief: as §1

Row | Binder | SPOT peptide array binding signal intensity
15 | B1 | ≤ 0

molecular target: AgSla1-D1-D2; assay: as above
Method in brief: as §1

Row | Binder | SPOT peptide array binding signal intensity
16 | B1 | ≤ 0

molecular target: AgSla1-D3; assay: as above
Method in brief: as §1

Row | Binder | SPOT peptide array binding signal intensity
17 | B1 | ≤ 0

molecular target: CaAbp1-D1; assay: as above
Method in brief: as §1

Row | Binder | SPOT peptide array binding signal intensity
18 | B1 | ≤ 0

molecular target: CaAbp1-D2; assay: as above
Method in brief: as §1

Row | Binder | SPOT peptide array binding signal intensity
19 | B1 | 4.5

molecular target: CaBbc1; assay: as above
Method in brief: as §1

Row | Binder | SPOT peptide array binding signal intensity
20 | B1 | 575

molecular target: CaBem1-D1; assay: as above
Method in brief: as §1

Row | Binder | SPOT peptide array binding signal intensity
21 | B1 | 1

molecular target: CaBzz1-D1; assay: as above
Method in brief: as §1

Row | Binder | SPOT peptide array binding signal intensity
22 | B1 | 85

molecular target: CaBzz1-D2; assay: as above
Method in brief: as §1

Row | Binder | SPOT peptide array binding signal intensity
23 | B1 | ≤ 0

molecular target: CaCyk3; assay: as above
Method in brief: as §1

Row | Binder | SPOT peptide array binding signal intensity
24 | B1 | 3

molecular target: CaFus1; assay: as above
Method in brief: as §1

Row | Binder | SPOT peptide array binding signal intensity
25 | B1 | ≤ 0

molecular target: CaHof1; assay: as above
Method in brief: as §1

Row | Binder | SPOT peptide array binding signal intensity
26 | B1 | ≤ 0

molecular target: CaHse1; assay: as above
Method in brief: as §1

Row | Binder | SPOT peptide array binding signal intensity
27 | B1 | 9.75

molecular target: CaLsb1; assay: as above
Method in brief: as §1

Row | Binder | SPOT peptide array binding signal intensity
28 | B1 | 0.25

molecular target: CaLsb4; assay: as above
Method in brief: as §1

Row | Binder | SPOT peptide array binding signal intensity
29 | B1 | 4890

molecular target: CaMyo5; assay: as above
Method in brief: as §1

Row | Binder | SPOT peptide array binding signal intensity
30 | B1 | ≤ 0

molecular target: CaNbp2; assay: as above
Method in brief: as §1

Row | Binder | SPOT peptide array binding signal intensity
31 | B1 | ≤ 0

molecular target: CaRvs167; assay: as above
Method in brief: as §1

Row | Binder | SPOT peptide array binding signal intensity
32 | B1 | 321

molecular target: CaRvs167-3; assay: as above
Method in brief: as §1

Row | Binder | SPOT peptide array binding signal intensity
33 | B1 | 1

molecular target: CaSho1; assay: as above
Method in brief: as §1

Row | Binder | SPOT peptide array binding signal intensity
34 | B1 | ≤ 0

molecular target: CaSla1-D1-D2; assay: as above
Method in brief: as §1

Row | Binder | SPOT peptide array binding signal intensity
35 | B1 | 290

molecular target: CaSla1-D3; assay: as above
Method in brief: as §1

Row | Binder | SPOT peptide array binding signal intensity
36 | B1 | ≤ 0

molecular target: ScAbp1; assay: as above
Method in brief: as §1

Row | Binder | SPOT peptide array binding signal intensity
37 | B1 | 4.5

molecular target: ScBbc1; assay: as above
Method in brief: as §1

Row | Binder | SPOT peptide array binding signal intensity
38 | B1 | 35.8

molecular target: ScBem1-D1; assay: as above
Method in brief: as §1

Row | Binder | SPOT peptide array binding signal intensity
39 | B1 | ≤ 0

molecular target: ScBzz1-D1; assay: as above
Method in brief: as §1

Row | Binder | SPOT peptide array binding signal intensity
40 | B1 | ≤ 0

molecular target: ScBzz1-D2; assay: as above
Method in brief: as §1

Row | Binder | SPOT peptide array binding signal intensity
41 | B1 | ≤ 0

molecular target: ScCyk3; assay: as above
Method in brief: as §1

Row | Binder | SPOT peptide array binding signal intensity
42 | B1 | ≤ 0

molecular target: ScFus1; assay: as above
Method in brief: as §1

Row | Binder | SPOT peptide array binding signal intensity
43 | B1 | ≤ 0

molecular target: ScHof1; assay: as above
Method in brief: as §1

Row | Binder | SPOT peptide array binding signal intensity
44 | B1 | ≤ 0

molecular target: ScHse1; assay: as above
Method in brief: as §1

Row | Binder | SPOT peptide array binding signal intensity
45 | B1 | 17.5

molecular target: ScLsb1; assay: as above
Method in brief: as §1

Row | Binder | SPOT peptide array binding signal intensity
46 | B1 | 763

molecular target: ScLsb2; assay: as above
Method in brief: as §1

Row | Binder | SPOT peptide array binding signal intensity
47 | B1 | 1090

molecular target: ScLsb3; assay: as above
Method in brief: as §1

Row | Binder | SPOT peptide array binding signal intensity
48 | B1 | 5380

molecular target: ScLsb4; assay: as above
Method in brief: as §1

Row | Binder | SPOT peptide array binding signal intensity
49 | B1 | 936

molecular target: ScMyo3; assay: as above
Method in brief: as §1

Row | Binder | SPOT peptide array binding signal intensity
50 | B1 | ≤ 0

molecular target: ScMyo5; assay: as above
Method in brief: as §1

Row | Binder | SPOT peptide array binding signal intensity
51 | B1 | ≤ 0

molecular target: ScNbp2; assay: as above
Method in brief: as §1

Row | Binder | SPOT peptide array binding signal intensity
52 | B1 | 57

molecular target: ScPex13; assay: as above
Method in brief: as §1

Row | Binder | SPOT peptide array binding signal intensity
53 | B1 | 130

molecular target: ScRvs167; assay: as above
Method in brief: as §1

Row | Binder | SPOT peptide array binding signal intensity
54 | B1 | 1360

molecular target: ScSho1; assay: as above
Method in brief: as §1

Row | Binder | SPOT peptide array binding signal intensity
55 | B1 | 13.5

molecular target: ScSla1-D1-D2; assay: as above
Method in brief: as §1

Row | Binder | SPOT peptide array binding signal intensity
56 | B1 | 134

molecular target: ScSla1-D3; assay: as above
Method in brief: as §1

Row | Binder | SPOT peptide array binding signal intensity
57 | B1 | ≤ 0

molecular target: SpAbp1-D1; assay: as above
Method in brief: as §1

Row | Binder | SPOT peptide array binding signal intensity
58 | B1 | ≤ 0

molecular target: SpBbc1; assay: as above
Method in brief: as §1

Row | Binder | SPOT peptide array binding signal intensity
59 | B1 | 3.5

molecular target: SpBzz1-D1; assay: as above
Method in brief: as §1

Row | Binder | SPOT peptide array binding signal intensity
60 | B1 | ≤ 0

molecular target: SpBzz1-D2; assay: as above
Method in brief: as §1

Row | Binder | SPOT peptide array binding signal intensity
61 | B1 | ≤ 0
62 | B2 | ≤ 0

molecular target: SpCyk3; assay: as above
Method in brief: as §1

Row | Binder | SPOT peptide array binding signal intensity
63 | B1 | ≤ 0
64 | B2 | ≤ 0

molecular target: SpHof1; assay: as above
Method in brief: as §1

Row | Binder | SPOT peptide array binding signal intensity
65 | B1 | 0.75
66 | B2 | 9

molecular target: SpHof1-2; assay: as above
Method in brief: as §1

Row | Binder | SPOT peptide array binding signal intensity
67 | B1 | ≤ 0
68 | B2 | 11.8

molecular target: SpHof1-3; assay: as above
Method in brief: as §1

Row | Binder | SPOT peptide array binding signal intensity
69 | B1 | 1
70 | B2 | ≤ 0

molecular target: SpHse1; assay: as above
Method in brief: as §1

Row | Binder | SPOT peptide array binding signal intensity
71 | B1 | 12
72 | B2 | 136

molecular target: SpLsb1; assay: as above
Method in brief: as §1

Row | Binder | SPOT peptide array binding signal intensity
73 | B1 | 540
74 | B2 | ≤ 0

molecular target: SpLsb4; assay: as above
Method in brief: as §1

Row | Binder | SPOT peptide array binding signal intensity
75 | B1 | 6620
76 | B2 | 318

molecular target: SpMyo1; assay: as above
Method in brief: as §1

Row | Binder | SPOT peptide array binding signal intensity
77 | B1 | ≤ 0
78 | B2 | ≤ 0

molecular target: SpNbp2; assay: as above
Method in brief: as §1

Row | Binder | SPOT peptide array binding signal intensity
79 | B1 | 59.5
80 | B2 | 74.5

molecular target: SpPex13; assay: as above
Method in brief: as §1

Row | Binder | SPOT peptide array binding signal intensity
81 | B1 | ≤ 0
82 | B2 | 1

molecular target: SpRvs167; assay: as above
Method in brief: as §1

Row | Binder | SPOT peptide array binding signal intensity
83 | B1 | 1600
84 | B2 | ≤ 0

molecular target: SpSla1-D1-D2; assay: as above
Method in brief: as §1

Row | Binder | SPOT peptide array binding signal intensity
85 | B1 | ≤ 0
86 | B2 | 5

molecular target: SpSla1-D3; assay: as above
Method in brief: as §1

Row | Binder | SPOT peptide array binding signal intensity
87 | B1 | ≤ 0
88 | B2 | 30
